From PubChem BioAssay (NCATS) come the findings set out here.

Results filed as inconclusive are left out. The source made the active and inactive calls. Calls come from the whole dose curve; as a rule, active = well fitted curve in the direction sought with a large enough effect; inconclusive = small, poorly fitted or top-dose-only effect, or another doubt; inactive = no such curve, though single readings can be large; an effect the other way counts as inactive or inconclusive.

Assay [1] deals with Phospholipid hydroperoxide glutathione peroxidase GPX4 (Homo sapiens) (UniProt P36969). The assay can be described thus: Primary qHTS Assay for Inhibitors of Recombinant Selenoprotein Glutathione Peroxidase 4 (GPX4) (AID 1845192). Note: nearly all actives have a fitted effect of over 65% in size. The essentials: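 GR-coupled assay: recombinant GPX4 preincubated 30 min with compound at room temperature; final 200 nM GPX4, 1 mM GSH, 0.5 mM cumene hydroperoxide, 0.5 mM NADPH, 100 nM GR, 0.01% BSA, pH 7.5 Tris. NADPH fluorescence (340/450 nm) read at 0 and 15 min.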
Chain of Phospholipid hydroperoxide glutathione peroxidase GPX4 (Homo sapiens) (P36969 whole entry, looked up): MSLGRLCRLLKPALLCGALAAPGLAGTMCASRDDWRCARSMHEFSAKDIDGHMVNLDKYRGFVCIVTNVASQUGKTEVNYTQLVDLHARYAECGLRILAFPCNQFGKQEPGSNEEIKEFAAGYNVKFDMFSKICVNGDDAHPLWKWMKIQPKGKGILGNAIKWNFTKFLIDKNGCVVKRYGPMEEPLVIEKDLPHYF
For orientation: Quantitative high-throughput screening tests each substance at several concentrations.

Assay [2] is described as follows: Quantitative High-Throughput drug screen in 47 multiple myeloma cell lines against the NCATS MIPE library collection: EJM_DSMZ cell viability assay (AID 1918926; note: nearly all actives have a fitted effect of over 30% in size; note: potency is the fitted concentration of half-maximal effect). The essentials:
(§1)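 Inhibition of cell viability is measured here. Each line was plated at 500 cells per well, treated with MIPE 4.0 drugs, kept 48 hours at 37C, then assayed for ATP content by CellTiter-Glo luminescence.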

A short description of assay [3]: Quantitative High-Throughput drug screen in 47 multiple myeloma cell lines against the NCATS MIPE library collection: AMO1_DSMZ cell viability assay (AID 1918927; note: nearly all actives have a fitted effect of over 30% in size; note: potency is the fitted concentration of half-maximal effect). The essentials:
as §1

Assay [4] in a line: Quantitative High-Throughput drug screen in 47 multiple myeloma cell lines against the NCATS MIPE library collection: ARP1_JJKsccF8 cell viability assay (AID 1918928; note: nearly all actives have a fitted effect of over 40% in size; note: potency is the fitted concentration of half-maximal effect). Summed up: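 Myeloma cells at 500 per well in 1536-well format treated with MIPE 4.0 library by pin transfer for 48 h at 37C, 5% CO2. Viability from ATP luminescence (CellTiter-Glo), normalized to DMSO (100%) and media-only (0%) wells.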

The nature of assay [5]: Quantitative High-Throughput drug screen in 47 multiple myeloma cell lines against the NCATS MIPE library collection: Delta47_JCRB cell viability assay (AID 1918925; note: nearly all actives have a fitted effect of over 45% in size; note: potency is the fitted concentration of half-maximal effect). The essentials:
as §1

The nature of assay [6]: Quantitative High-Throughput drug screen in 47 multiple myeloma cell lines against the NCATS MIPE library collection: FR4_PLB cell viability assay (AID 1918924; note: nearly all actives have a fitted effect of over 35% in size; note: potency is the fitted concentration of half-maximal effect). The essentials:
as §1

In assay [7] the target is Luciferin 4-monooxygenase (Photinus pyralis) (UniProt P08659). Briefly: Primary firefly luciferase (FLuc) qHTS assay for identification of artifact compounds. (AID 1845220). Note: nearly all actives have a fitted effect of over 60% in size. Summed up:
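Titrated compounds were incubated 15 min at RT, protected from light, with luciferin and ATP at 10 uM; reaction started with 10 nM FLuc, luminescence imaged at 5 min, and concentration-response fitted by Hill equation.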

A short description of assay [8]: Primary fluorescence-based thiol-reactive (MSTI) qHTS assay for identification of artifact compounds. (AID 1845221).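 Note: series mostly up to about 54 µM; thiol-reactive compounds lower the probe fluorescence signal; nearly all actives have a fitted effect of over 65% in size.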 The essentials:
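Probe: MSTI 4 uM, PBS pH 7.4, 2% DMSO. Incubation 1 h, RT, light-protected. Readout fluorescence 525/598 nm.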

Assay [9] deals with Nanoluciferase (engineered Oplophorus gracilirostris luciferase). Briefly: Primary Nanoluciferase (NLuc) qHTS assay for identification of artifact compounds. (AID 1845222).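 Note: NLuc secreted into diluted conditioned medium of S16 cells; series mostly up to about 54 µM.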 The essentials:
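qHTS format, against NLuc in S16 cell-conditioned medium. Nano-Glo substrate 1:100 was added after 15 min at room temperature. Luminescence was taken after a further 5 min.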

Assay [10] in a line: Primary redox qHTS assay for identification of artifact compounds. (AID 1845223). Summed up:
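Amplex Red (25 uM) and HRP (250 mU/mL) in HBSS, with compounds for 15 min, then 250 uM DTT for 30 min, room temperature, dark. Fluorescence 525/598 nm read; normalized to DMSO and 10 uM DA3003; Hill fit.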

Regarding `COc1ccc(-c2nc(N3CCOCC3)c3sc(CN(C)c4ncc(C(=O)NO)cn4)cc3n2)cn1`, the Potency entry in assay [1] and in assay [4] was “inactive” each time. The values for the Potency in assay [2] and in [3] were 0.0042 µM (active) and 0.001 µM (active), respectively.

As to `CC(=O)Oc1cc2c(s1)CCN(C(C(=O)C1CC1)c1ccccc1F)C2` (stereo unspecified), the Potency result in assay [1] is “inactive”. Further, the Potency in assay [5] was 3.32 µM (active); in assay [3], 1.87 µM (active).

With `O=C1NC(=O)C(=Cc2ccc3c(c2)OC(F)(F)O3)S1`, in assay [6], the Potency entry was “inactive”.

Take `CC(C)(C)OC(=O)N[C@H]1CCCCCC=C[C@@H]2C[C@@]2(C(=O)NS(=O)(=O)C2CC2)NC(=O)[C@@H]2C[C@@H](OC(=O)N3Cc4cccc(F)c4C3)CN2C1=O`: the Potency entry in assay [7], in [8], in assay [9], in [6], in [5] and in assay [2] was “inactive” in each case. For the same compound, the Potency entry in assay [3] was “inactive”.

As for `COc1ccc2cc(-c3nc(-c4ccc(S(C)=O)cc4)[nH]c3-c3ccncc3)ccc2c1` (stereo unspecified), the Potency result in assay [7], in assay [8] and in assay [9] was “inactive” each time. The call in assay [10] was inactive. The Potency in [5] was 16.6 µM (active).

Take `C[N+]1(C)[C@@H]2CC(OC(=O)[C@H](CO)c3ccccc3)C[C@H]1[C@H]1O[C@@H]12` (stereo partly specified): the Potency result in assay [6], in [5], in [2] and in assay [3] was “inactive” each time.

As to `COc1cc2nc(-c3ccc(N4CCN(C)CC4)cc3)nc(NCCN3CCOCC3)c2cc1OC`, the Potency entry in assay [7], in [8] and in assay [9] was “inactive” each time. Besides, the Potency in assay [6] is 0.0296 µM (active); in [5], 0.148 µM (active); in assay [2], 0.0264 µM (active); in [3], 0.148 µM (active).

As for `NC(=O)c1cccc2[nH]c(-c3ccc([C@H]4CCCN4)cc3F)nc12`, the Potency entry in assay [8], in assay [9], in [6] and in [2] was “inactive” in each case. Besides, the call in assay [10] was inactive.

As for `CC(=O)OC1C(C)OC(Oc2c(-c3ccc(O)cc3)oc3cc(O)cc(O)c3c2=O)C(O)C1OC(C)=O` (stereo unspecified), the Potency result in assay [1] and in assay [4] was “inactive” each time.

Take `COc1ccc(C2CC(c3ccccc3)=NN2c2ccc(S(N)(=O)=O)cc2)cc1` (stereo unspecified): the Potency result in [8] and in assay [9] was “inactive” each time. In assay [10], the call was inactive. Moreover, in assay [3], the Potency was 11.8 µM (active).

Regarding `COc1cccc([C@@H](C)NCCCc2ccccc2Cl)c1`, the Potency result in assay [1], in assay [2] and in assay [4] was “inactive” each time.

In the case of `COC(=O)N[C@H](C(=O)N1CCC[C@@H]1c1ncc(-c2ccc(-c3ccc(-c4cnc([C@@H]5CCCN5C(=O)[C@@H](NC(=O)OC)C(C)C)[nH]4)cc3)cc2)[nH]1)C(C)C`, the Potency is 23.5 µM (active) in assay [6] and 20.9 µM (active) in assay [5].

As to `O=C1NC(=O)C(=Cc2ccc(-c3ccc(F)cc3)o2)S1`, the Potency entry in assay [6] is “inactive”.

For `O=C1C[C@@H](c2ccc(O)cc2)Oc2cc(O)cc(O)c21`, the Potency result in assay [6], in assay [5] and in [2] was “inactive” in each case.

Take `CC[C@]1(O)C[C@@H]2CN(CCc3c([nH]c4ccccc34)[C@@](C(=O)OC)(c3cc4c(cc3OC)N(C=O)[C@@H]3C45CCN4CC=C[C@](CC)([C@H]45)[C@@H](OC(C)=O)[C@]3(O)C(=O)OC)C2)C1` (stereo partly specified): the Potency in assay [6] was 20.9 µM (active).

For the compound `C=C1C(=O)OC(CCCCCCCC)C1C(=O)O` (stereo unspecified), the Potency entry in assay [1], in assay [3] and in assay [4] was “inactive” in each case. Moreover, the Potency in assay [5] was 14.8 µM (active).

In the case of `CCC(=O)O[C@]1(C(=O)CO)CC[C@H]2[C@@H]3CCC4=CC(=O)CC[C@]4(C)[C@@H]3CC[C@@]21C`, the Potency entry in assay [6], in [5], in assay [2] and in assay [3] was “inactive” each time.

As to `COC[C@@H](c1ccc(C(F)(F)F)cc1)N1CCN(C2(C)CCN(C(=O)c3c(C)ncnc3C)CC2)C[C@H]1C`, the Potency entry in [6] and in assay [2] was “inactive” in each case. In addition, the values for the Potency in assay [5] and in assay [3] were 23.5 µM (active) and 16.6 µM (active), respectively.

On to `CCOC1OC(=O)C[C@H]1NC(=O)[C@@H]1CCCN1C(=O)[C@@H](NC(=O)c1ccc(N)c(Cl)c1)C(C)(C)C` (stereo partly specified), for which the Potency entry in [6], in assay [5] and in assay [2] was “inactive” in each case. The Potency in [3] was 18.7 µM (active).

For `O=C(O)c1cc(O)c2c(c1)C(=O)c1cccc(O)c1C2=O`, the Potency result in assay [1] is “inactive”. Besides, the Potency in assay [4] was 34 µM (active).

`CN(C)Cc1ccc(-c2nc3cccc4c3n2CCNC4=O)cc1`: the Potency entry in [7], in assay [8] and in assay [9] was “inactive” each time. Besides, in [10], the call was inactive. Further, the Potency is 23.5 µM (active) in assay [6], 23.5 µM (active) in assay [5], 20.9 µM (active) in [2] and 18.7 µM (active) in assay [3].

`C[C@H]1[C@H](NC(=O)C(=NOC(C)(C)C(=O)O)c2csc(N)n2)C(=O)N1S(=O)(=O)O`: the Potency entry in assay [6], in assay [5], in [2] and in assay [3] was “inactive” in each case.

For the compound `CC(=Cc1ccccc1)C=C1SC(=S)N(CC(=O)O)C1=O`, the Potency entry in [6], in assay [5], in [2] and in assay [3] was “inactive” each time.
